Assay results published in PubChem BioAssay (NCI).
Where “and” joins values, the source holds several entries; their conditions need not be identical. Identical values can stand only once. The panel holds about 83,000 compounds, 20% with a hit somewhere; the sample as a whole holds those more often.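 Results are percent growth after 48 hours of single-concentration exposure. 100 means growth as in untreated cells, lower positive values show inhibition; negative values down to -100 show cell death.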 Calls of active or inactive are those of the source. Rule for the calls: active = growth percent below 10; inactive = the rest.

Test system: HL-60(TB) leukemia
Test: NCI-60 one-dose screen, 48 h (100 = growth as untreated, 0 = no growth, -100 = all killed)
Conditions: 10 µM unless noted

Q: For `Cc1c(Cl)cccc1NC(=O)c1sc2nc3c(cc2c1N)CCCCC3`, which growth is on record?
A: Its growth is -24.9% (active).

Q: `O=C1Nc2ccccc2/C1=C/c1cccn1CCCCn1c2ccccc2c(=O)c2ccccc21` was tested. Which growth did it give?
A: The growth was 60.2% (inactive).

Q: Which growth does the source give for `COc1cc(C2CC(c3ccccc3)=NN2C=O)ccc1Oc1ccnc2cc(Cl)ccc12` (configuration not stated) here?
A: Its growth is 33.5% (inactive).

Q: `Cn1c(=O)n(-c2ccc(C(C)(C)C#N)cc2)c2c3cc(-c4cnc5ccccc5c4)ccc3ncc21` was tested. Which growth did it give?
A: Its growth is 10.3% (inactive) and -11.9% (active).

Q: For `O=Cc1c(O)c2ccccc2[nH]c1=O`, which growth is on record?
A: The growth was 126% (inactive).

Q: For `N#C/C(=C\c1ccc2c(c1)OCO2)n1nnc2cc(F)c(F)cc21`, which growth is on record?
A: Its growth is 38.6% (inactive).

Q: How did the growth turn out when `COc1cc(-c2nnc(-c3c(-c4ccc(F)cc4)nc4ccccn34)o2)cc(OC)c1OC` was run?
A: The growth was 102% (inactive).

Q: `CC(=O)OC1Oc2ccccc2-c2oc(=O)c(-c3cc(=O)oc4cc(O)ccc34)cc21` (configuration not stated) was tested. Which growth did it give?
A: Its growth is 47% (inactive).

Q: For `CC(C)(C)NC(C1=CC(C)(C)c2ccccc2C1=O)c1ccccc1` (configuration not stated), which growth is on record?
A: The growth was -45.2% (active).

Q: How did the growth turn out when `OC1CC2c3ccccc3C1c1ccccc12` (configuration not stated) was run?
A: The growth was 109% (inactive).

Q: For `CC(=O)OC1C=CC(OC(C)=O)O1` (configuration not stated), which growth is on record?
A: Its growth is 102% (inactive).

Q: Which growth does the source give for `CCOc1ccc(/C=N\N2CCCCCC2)cc1OCC` here?
A: The growth was 92.7% (inactive).

Q: For `C=C[C@@H]1C[C@@H]2Cc3cc(Cl)ccc3N1O2`, which growth is on record?
A: Its growth is 13.8% (inactive).

Q: `Cc1cc(NCc2cc(Nc3ccnc4cc(Cl)ccc34)ccc2F)nc(N2CCSCC2)n1` was tested. Which growth did it give?
A: The growth was -61.4% (active).

Q: How did the growth turn out when `O=C1C=CC(=O)N1c1ccc(N2C(=O)C=CC2=O)cc1` was run?
A: Its growth is -50.6% (active).

Q: Which growth does the source give for `CCn1nc(-c2ccc(C(=O)OC)cc2)nc2c(=O)n(C)c(=O)nc1-2` here?
A: The growth was 132% (inactive).

Q: How did the growth turn out when `COC(=O)CC1=C(c2ccc([N+](=O)[O-])cc2)CCC1=O` was run?
A: Its growth is 100% (inactive).

Q: With `C#CCn1cnc2c(Nc3cccc(NC(=O)C=C)c3)ncnc21` as the molecule, how does the growth read?
A: The growth was 99.6% (inactive).

Q: `C=C1CCC2C3(C)COC(c4ccc(N(C)C)cc4)OC3CCC2(C)C1C/C=C1/C(=O)OCC1O` (configuration not stated) was tested. Which growth did it give?
A: The growth was 15.3% (inactive).

Q: How did the growth turn out when `O=[N+]([O-])c1cccc(/C=C/c2ccc3ccccc3n2)c1` was run?
A: Its growth is 90.8% (inactive).

Q: How did the growth turn out when `CC(C)=NNc1ccccn1` was run?
A: The growth was 34.6% (inactive).

Q: For `CCOC(=O)c1cc(C(=O)c2cc(OC)c(OC)c(OC)c2)n2ncccc12`, which growth is on record?
A: The growth was -32.5% (active).

Q: Which growth does the source give for `CCCNC(=O)Nc1ccc2cc3ccc(NC(=O)NCCC)cc3nc2c1` here?
A: The growth was 74.9% (inactive).

Q: For `CCCCCCCCCCNCCSS(=O)(=O)O`, which growth is on record?
A: The growth was 79% (inactive).

Q: How did the growth turn out when `COc1ncc(F)c(OC)n1` was run?
A: The growth was 95.3% (inactive).

Q: How did the growth turn out when `Oc1ccc(/C=N/Nc2nnc(N/N=C/c3ccc(O)cc3O)c3ccccc23)c(O)c1` was run?
A: The growth was -62.2% (active).

Q: `COc1cc2c(cc1OC)C1(C)N(CC2)C(=O)OC1(C)C` (configuration not stated) was tested. Which growth did it give?
A: Its growth is -79.2% (active).
